# Laboratory results: PubChem BioAssay
# Where “and” joins values, the source holds several entries; their conditions need not be identical. Equal entries are not always repeated. Where a structure was tested more than once in an assay, its records may differ in their call. Calls of active or inactive are those of the source. Cut-off read from the data, not from the text of the source, unless noted: active = inhibition above about 80%; inactive = the rest.
# Tests used:
# [1] = target: NAD(+) hydrolase SARM1 (Homo sapiens) (UniProt Q6SZW1); assay: blocking NAD cleavage by SARM1 SAM-TIR – cell lysate, NAD-Glo luminescence (AID 1508614;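 active = compound whose remaining NAD level is above about 45 nM, limit read from the data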;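 note: higher remaining NAD means stronger inhibition of SARM1 NADase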); settings: SAM-TIR HEK293T lysate NADase, at 1 µM, stronger effect = higher value
# [2] = galactose survival enhancers in mitochondrial complex I cybrids – cell-based, galactose medium, ATP luminescence, primary screen (AID 1645843;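 active = z-score of at least 1.8 in each of two replicates, scored against plate mean and spread of sample wells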;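 note: positive z means more ATP and so rescue of galactose-driven cybrid death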); settings: complex I mutant cybrid cells, 72 h, stronger effect = higher value
# [3] = target: Mitogen-activated protein kinase 7 (Homo sapiens) (UniProt Q13164); assay: Gal4-ERK5 driven luciferase induction – cell-based, HTS, primary screen (AID 1508626;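 active = luciferase signal above three times the same-plate solvent-only control wells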;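 note: luciferase driven by Gal4-ERK5 fusion binding five Gal4 sites before minimal TATA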); settings: HeLa Gal4-ERK5 transactivation, 18 h, at 5 µM, stronger effect = higher value
# [4] = growth inhibition, single agent or in combination, cell-based, chromothripsis tumors, cisplatin or BGB combos (AID 1671449); settings: LFS_MB_P medulloblastoma cells;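 note: cells exposed for 96 hours; 0% = vehicle DMSO and 100% = killing by high DMSO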
# [5] = growth inhibition, single agent and combos, cell-based, chromothripsis tumors, cisplatin or BGB combos (AID 1671450); settings: HDN33 neuroblastoma cells, stronger effect = higher value;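 note: cells exposed to compound for four days; 0% = vehicle DMSO and 100% = cell killing by high DMSO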
# [6] = growth inhibition, single agents and combos, ICB984, cell-based, cisplatin or BGB combos, synergistic combos for chromothripsis tumors (AID 1671451; call rule not given here;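 note: cells exposed for 96 hours before readout; 0% = vehicle DMSO and 100% = killing by high DMSO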); settings: ICB984 medulloblastoma cells, drug combinations, stronger effect = higher value
# [7] = growth inhibition, single agents and combos, LFS_MB_1R, cell-based, cisplatin or BGB combos, synergistic combos for chromothripsis tumors (AID 1671452); settings: LFS_MB_1R medulloblastoma cells, stronger effect = higher value;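 note: cells exposed for 96 hours before readout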
# [8] = growth inhibition, single agents and combos, HTB85, cell-based, BGB or cisplatin IC20 combos, synergistic combos for chromothripsis tumors (AID 1671453); settings: HTB85 osteosarcoma cells, drug combinations, stronger effect = higher value;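 note: cells exposed for 96 hours before readout; 0% = vehicle DMSO and 100% = high DMSO killing control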
# [9] = growth inhibition, single agents and combos, CRL2098, cell-based, BGB or cisplatin IC20 combos, synergistic combos for chromothripsis tumors (AID 1671454); settings: CRL2098 osteosarcoma cells, drug combinations, stronger effect = higher value;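 note: cells exposed for 96 h before readout; 0% = vehicle DMSO and 100% = killing by high DMSO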
# [10] = growth inhibition, single agents and combos, HD-MB03, cell-based, BGB or cisplatin IC20 combos, synergistic combos for chromothripsis tumors (AID 1671455; in the data active = inhibition above about 83%;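 note: 0% = vehicle DMSO and 100% = high DMSO as cytotoxic control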); settings: HD-MB03 medulloblastoma cells, stronger effect = higher value
# [11] = growth inhibition, single agents and combos, UWB1.289, cell-based, BGB or cisplatin combos, synergistic combos for chromothripsis tumors (AID 1671456); settings: UWB1.289 ovarian carcinoma cells, stronger effect = higher value;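 note: cells exposed to compound for four days; 0% = vehicle DMSO and 100% = killing by high DMSO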
# [12] = growth inhibition, single agents and combos, LFS_MB_2R, cell-based, cisplatin combos, synergistic combos for chromothripsis tumors (AID 1671457); settings: LFS_MB_2R medulloblastoma cells, stronger effect = higher value;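 note: cells exposed to compound for four days before readout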
# [13] = growth inhibition, MDA-MB-436, cell-based, BGB or cisplatin combos, synergistic combos for chromothripsis tumors (AID 1671458; call rule not given here;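 note: cells exposed for 96 hours; 0% = vehicle DMSO and 100% = killing by high DMSO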); settings: MDA-MB-436 breast carcinoma growth inhibition, drug combinations, stronger effect = higher value
# [14] = UWB1.289_BRCA1 ovarian cancer growth, cell-based, BGB or cisplatin combinations (AID 1671459); settings: UWB1.289 BRCA1 ovarian carcinoma, drug combinations, stronger effect = higher value
# [15] = drug combination toxicity in non-malignant astrocytes – cell-based, BGB or cisplatin IC20 combos, cytotoxicity control for chromothriptic childhood tumor combination screen (AID 1671460); settings: Human astrocytes, viability inhibition, drug combinations, at 0.5 µM, stronger effect = higher value;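 note: cells exposed to compounds for 96 hours before viability readout; 0% = vehicle and 100% = killing control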
# [16] = BT084 cell growth, single and combined drugs, ICGC_MB145, cisplatin and BGB IC40 combos (AID 1671461); settings: BT084 medulloblastoma cells, drug combinations, stronger effect = higher value;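 note: cells exposed to drugs for 96 hours; 0% = vehicle DMSO and 100% = high DMSO full killing control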
# [17] = RCMB18 cell growth, single agent and combined, cisplatin and BGB IC40 combos (AID 1671462); settings: RCMB18 medulloblastoma cells, stronger effect = higher value;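 note: cells exposed to compound for four days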
# [18] = CRL1545 cell growth, single agent and combined, cisplatin and BGB IC20 combos (AID 1671464); settings: CRL1545 osteosarcoma cells, stronger effect = higher value;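 note: cells exposed to compound for 96 hours before readout; 0% = vehicle DMSO and 100% = high DMSO killing control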
# [19] = measured here: combination with BGB IC40, at 0.05 µM
# [20] = measured here: with BGB IC20 combination, at 0.5 µM
# [21] = measured here: with cisplatin IC20 combination, at 0.5 µM
# [22] = measured here: combination with cisplatin, at 0.5 µM
# [23] = measured here: combination with cisplatin, at 5 µM
# Mitogen-activated protein kinase 7 (Homo sapiens), sequence (Q13164 whole entry, looked up, the tested form may be a part): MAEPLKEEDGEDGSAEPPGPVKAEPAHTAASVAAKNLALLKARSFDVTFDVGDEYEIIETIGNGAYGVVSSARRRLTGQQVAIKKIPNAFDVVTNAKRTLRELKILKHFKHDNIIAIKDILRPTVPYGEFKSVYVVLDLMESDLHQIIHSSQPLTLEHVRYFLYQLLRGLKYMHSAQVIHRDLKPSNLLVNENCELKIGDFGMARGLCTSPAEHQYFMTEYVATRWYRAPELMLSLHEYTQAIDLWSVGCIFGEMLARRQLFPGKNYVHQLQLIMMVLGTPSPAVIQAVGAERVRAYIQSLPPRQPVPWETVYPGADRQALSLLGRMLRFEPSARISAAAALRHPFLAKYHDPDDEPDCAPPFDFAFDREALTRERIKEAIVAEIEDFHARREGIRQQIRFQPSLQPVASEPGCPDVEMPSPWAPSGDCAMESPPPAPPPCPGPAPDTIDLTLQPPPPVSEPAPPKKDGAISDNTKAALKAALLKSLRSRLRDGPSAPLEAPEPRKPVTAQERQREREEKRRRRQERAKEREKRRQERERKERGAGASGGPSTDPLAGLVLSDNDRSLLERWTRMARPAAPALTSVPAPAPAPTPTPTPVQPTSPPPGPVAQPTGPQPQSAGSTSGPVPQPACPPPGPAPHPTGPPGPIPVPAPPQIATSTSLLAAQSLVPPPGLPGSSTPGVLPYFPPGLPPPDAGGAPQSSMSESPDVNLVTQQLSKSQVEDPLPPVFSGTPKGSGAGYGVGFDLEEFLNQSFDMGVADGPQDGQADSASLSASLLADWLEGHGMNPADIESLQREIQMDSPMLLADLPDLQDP
# NAD(+) hydrolase SARM1 (Homo sapiens), sequence (Q6SZW1 whole entry, looked up): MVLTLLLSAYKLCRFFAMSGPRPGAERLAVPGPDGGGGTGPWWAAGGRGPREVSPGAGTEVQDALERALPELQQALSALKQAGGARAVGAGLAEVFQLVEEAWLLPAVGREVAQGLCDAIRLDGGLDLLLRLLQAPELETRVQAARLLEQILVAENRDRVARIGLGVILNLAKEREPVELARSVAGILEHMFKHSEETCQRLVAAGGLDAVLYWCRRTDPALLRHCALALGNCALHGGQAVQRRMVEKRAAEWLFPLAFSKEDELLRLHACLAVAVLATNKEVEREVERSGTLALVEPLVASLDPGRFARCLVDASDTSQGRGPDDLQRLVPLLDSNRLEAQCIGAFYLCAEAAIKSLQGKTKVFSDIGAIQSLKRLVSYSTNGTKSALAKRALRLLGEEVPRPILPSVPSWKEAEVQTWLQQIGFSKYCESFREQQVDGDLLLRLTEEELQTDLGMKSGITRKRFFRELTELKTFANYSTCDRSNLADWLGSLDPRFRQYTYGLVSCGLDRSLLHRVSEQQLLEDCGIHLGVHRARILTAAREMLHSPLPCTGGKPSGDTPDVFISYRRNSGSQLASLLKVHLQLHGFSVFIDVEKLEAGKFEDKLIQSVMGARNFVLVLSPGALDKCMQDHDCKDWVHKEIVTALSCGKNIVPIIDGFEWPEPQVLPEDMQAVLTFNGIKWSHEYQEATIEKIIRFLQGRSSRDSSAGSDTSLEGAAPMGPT
structure (smiles),measurement,setting,value
Cc1cnc(C(=O)O)c[n+]1[O-],remaining NAD,[1],10 nM (inactive)
same,z-score,[2],0.95 (inactive)
O=c1c(-c2ccc(O)cc2)coc2cc(O)cc(O)c12,luciferase signal,[3],276 AU (active)
same,z-score,[2],1.99 (active) and 1.98 (inactive)
same,inhibition,"[4]; at 0.5 µM, stronger effect = higher value",-9.97% (inactive) and -4.89% (inactive)
same,inhibition,"[4]; measured here: combination with BGB IC20, at 0.005 µM",-17.8% and -1.45%
same,inhibition,"[4]; measured here: combination with BGB IC40, at 0.005 µM",-18% and -3.22%
same,inhibition,[4]; [19],-25.1% and -11.9%
same,inhibition,"[4]; measured here: combination with cisplatin, at 0.5 µM, stronger effect = higher value",-5.93% and -18.3%
same,inhibition,"[4]; measured here: combination with cisplatin, at 5 µM, stronger effect = higher value",8.08% and 3.66%
same,inhibition,"[5]; BGB combo, at 5 µM",-47.6% and 34.9%
same,inhibition,[5]; at 0.5 µM,-42.8% (inactive) and -12.6% (inactive)
same,inhibition,"[5]; cisplatin combo, at 5 µM",-40% and 3.53%
same,inhibition,[5]; [20],-43.9% and -15.8%
same,inhibition,[5]; [21],-42.3% and -4.37%
same,inhibition,"[5]; single agent, at 5 µM",-15.6% and 2.01%
same,inhibition,"[6]; BGB IC20 combo, at 0.005 µM",8.8% and -0.198%
same,inhibition,"[6]; BGB IC40 combo, at 0.005 µM",-22.1% and -29.4%
same,inhibition,"[6]; BGB IC40 combo, at 0.05 µM",-7.4% and -6.46%
same,inhibition,[6]; at 0.5 µM,-34.3% (inactive) and -16.8% (inactive)
same,inhibition,"[6]; cisplatin combo, at 0.05 µM",-11.3% and -9.44%
same,inhibition,"[6]; cisplatin combo, at 0.5 µM",-39.9% and -21.8%
same,inhibition,"[6]; cisplatin combo, at 5 µM",-72.1% and -7.73%
same,inhibition,"[6]; measured here: 5 uM single agent, at 5 µM",-9.66% and -12.4%
same,inhibition,[7]; at 0.5 µM,-22.6% (inactive) and -10.7% (inactive)
same,inhibition,[7]; [19],-45.5% and -14.8%
same,inhibition,[7]; [22],-45.5% and -6.51%
same,inhibition,[7]; [23],-62.6% and -7.84%
same,inhibition,[8]; at 0.5 µM,-23.1% (inactive) and -8.31% (inactive)
same,inhibition,"[8]; measured here: with BGB IC20, at 0.5 µM",-24.9% and -17.6%
same,inhibition,"[8]; measured here: with BGB IC20, at 5 µM",-18.6% and -5.83%
same,inhibition,"[8]; measured here: with cisplatin IC20, at 0.5 µM",-32.2% and -12.6%
same,inhibition,"[8]; measured here: with cisplatin IC20, at 5 µM",-33.6% and -5.76%
same,inhibition,"[8]; single agent, at 5 µM",-0.415% and -6.72%
same,inhibition,[9]; at 0.5 µM,-89.3% (inactive) and -22.4% (inactive)
same,inhibition,"[9]; measured here: combination with BGB at IC20, at 0.5 µM",-68.7% and -13.6%
same,inhibition,"[9]; measured here: combination with cisplatin at IC20, at 0.5 µM",-148% and -31.4%
same,inhibition,[10]; at 0.5 µM,-19.5% (inactive) and -5.86% (inactive)
same,inhibition,"[10]; measured here: combo with BGB at IC20, at 0.5 µM",-19.9% and -0.815%
same,inhibition,"[10]; measured here: combo with cisplatin at IC20, at 0.5 µM",-26.5% and -4.16%
same,inhibition,[11]; at 0.5 µM,-11.2% (inactive) and 6.51% (inactive)
same,inhibition,"[11]; measured here: inhibition with BGB combination, at 0.05 µM",-19.6% and -14.9%
same,inhibition,"[11]; measured here: inhibition with cisplatin combination, at 0.05 µM",-41.2% and -9.05%
same,inhibition,[12]; at 0.5 µM,-21.6% (inactive) and -9.3% (inactive)
same,inhibition,[12]; [22],-19.9% and -5.5%
same,inhibition,[12]; [23],2.54% and -37.8%
same,inhibition,[13]; at 0.5 µM,-10.3% (inactive) and -13.9% (inactive)
same,inhibition,"[13]; measured here: BGB combination, at 0.5 µM",-9.11% and -11.4%
same,inhibition,"[13]; measured here: BGB combination, at 5 µM",-2.8% and 13.3%
same,inhibition,"[13]; measured here: cisplatin combination, at 0.5 µM",-11% and -29.3%
same,inhibition,"[13]; measured here: cisplatin combination, at 5 µM",-8.45% and 5.18%
same,inhibition,"[14]; BGB combination, concentration series, at 5 µM",16.4% and 33.4%
same,inhibition,[14]; at 0.5 µM,-10.6% (inactive) and 4.64% (inactive)
same,inhibition,"[14]; cisplatin combination, concentration series, at 5 µM",5.85% and 47.6%
same,inhibition,[15],-1.4% (inactive) and 12.1% (inactive)
same,inhibition,[15]; measured here: combo with BGB IC20,14% and 8.3%
same,inhibition,[15]; measured here: combo with cisplatin IC20,-16.8% and 13.7%
same,inhibition,[16]; at 0.5 µM,-13.6% (inactive) and -23.4% (inactive)
same,inhibition,"[16]; cisplatin combination, at 0.5 µM",-26.2% and 3.79%
same,inhibition,"[16]; cisplatin combination, at 5 µM",1.19% and 21.5%
same,inhibition,"[16]; measured here: BGB IC40 combination 0.05 uM, at 0.05 µM",-40.6% and -5.57%
same,inhibition,"[16]; single agent, at 5 µM",-5.08% and 6.68%
same,inhibition,[17]; at 0.5 µM,0.59% (inactive) and -8.25% (inactive)
same,inhibition,"[17]; cisplatin combo, at 5 µM",-43.5% and 11.5%
same,inhibition,"[17]; measured here: BGB IC40 combination, at 0.05 µM",-4.72% and -2.4%
same,inhibition,[17]; [22],13.5% and -9.76%
same,inhibition,"[17]; single agent, at 5 µM",-12.8% and -12.2%
same,inhibition,[18]; at 0.5 µM,-44.2% (inactive) and 5.21% (inactive)
same,inhibition,[18]; [20],-31% and 18.3%
same,inhibition,[18]; [21],-53.3% and -3.63%
same,inhibition,"[18]; single agent, at 0.05 µM",-62.4% and -21.3%
same,inhibition,"[18]; single agent, at 5 µM",-46.3% and 9.19%
